Paper PMC4081100, “A DNA-binding-site landscape and regulatory network analysis for NAC transcription factors in Arabidopsis thaliana”

Tests used:
Assay in all cases: universal protein binding microarray (PBM); transcription factors of Arabidopsis thaliana; high values mean tight binding
Conditions in all cases: protein: recombinant; tags: GST; chain copies: 2; dsDNA, one strand shown
GST-ANAC092(1-176) = molecular target: T1, GST-ANAC092(1-176) (Arabidopsis thaliana, UniProt Q9FKA0 1-176)
T1 sequence: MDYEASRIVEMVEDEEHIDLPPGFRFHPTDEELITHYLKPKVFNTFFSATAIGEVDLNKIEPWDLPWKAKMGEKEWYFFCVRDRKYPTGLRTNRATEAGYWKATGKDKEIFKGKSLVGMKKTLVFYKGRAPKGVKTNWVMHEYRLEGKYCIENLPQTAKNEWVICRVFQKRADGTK
In short: (§1)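 Binding is expressed as the normalised enrichment score (E-score). Proteins carrying a GST tag, whether NAC-domain, full-length or DNA-binding-domain forms, were induced in cells, and zinc acetate was added for zinc-finger proteins. After purification on glutathione–Sepharose 4B and quantification by A280 or anti-GST western blot, each was applied in duplicate at 200 to 500 nM final to custom all-10-mer Agilent 4 × 180K arrays made double-stranded by primer extension. Gapped and ungapped 8-mers were scored.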

GST-NTL6(1-168) = GST-NTL6(1-168) (Arabidopsis thaliana, UniProt Q9SCK6 1-168)
GST-NTL6(1-168), sequence (Q9SCK6 1-168): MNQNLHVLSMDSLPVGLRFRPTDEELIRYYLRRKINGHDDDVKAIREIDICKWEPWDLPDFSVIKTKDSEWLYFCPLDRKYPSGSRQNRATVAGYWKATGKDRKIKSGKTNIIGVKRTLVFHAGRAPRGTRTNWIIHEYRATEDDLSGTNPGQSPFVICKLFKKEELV
In short: as §1

GST-ANAC019 NAC domain = molecular target: T2, GST-ANAC019 NAC domain (Arabidopsis thaliana, UniProt Q9C932 14-162)
T2 sequence: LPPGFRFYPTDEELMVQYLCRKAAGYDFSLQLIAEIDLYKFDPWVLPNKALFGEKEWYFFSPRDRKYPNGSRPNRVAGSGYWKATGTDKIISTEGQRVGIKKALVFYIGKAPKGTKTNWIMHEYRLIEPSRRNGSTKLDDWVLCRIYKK
In short: as §1

GST-ANAC055(1-171) = molecular target: T3, GST-ANAC055(1-171) (Arabidopsis thaliana, UniProt Q9LDY8 1-171)
T3 sequence: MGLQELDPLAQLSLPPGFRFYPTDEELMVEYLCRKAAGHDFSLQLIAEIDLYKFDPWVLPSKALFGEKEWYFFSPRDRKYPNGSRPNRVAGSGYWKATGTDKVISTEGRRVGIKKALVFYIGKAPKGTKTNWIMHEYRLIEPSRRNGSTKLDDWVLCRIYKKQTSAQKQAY
In short: as §1

GST-ATAF1 NAC domain = molecular target: T4, GST-ATAF1 NAC domain (Arabidopsis thaliana, UniProt Q39013 7-158)
T4 sequence: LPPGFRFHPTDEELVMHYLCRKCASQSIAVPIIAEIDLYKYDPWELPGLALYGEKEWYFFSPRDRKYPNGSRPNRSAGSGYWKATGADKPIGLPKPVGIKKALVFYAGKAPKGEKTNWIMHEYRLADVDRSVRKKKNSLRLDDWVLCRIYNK
In short: as §1

[1] = molecular target: T5, GST-ANAC092(1-285) full length (Arabidopsis thaliana, UniProt Q9FKA0 1-285)
T5 sequence: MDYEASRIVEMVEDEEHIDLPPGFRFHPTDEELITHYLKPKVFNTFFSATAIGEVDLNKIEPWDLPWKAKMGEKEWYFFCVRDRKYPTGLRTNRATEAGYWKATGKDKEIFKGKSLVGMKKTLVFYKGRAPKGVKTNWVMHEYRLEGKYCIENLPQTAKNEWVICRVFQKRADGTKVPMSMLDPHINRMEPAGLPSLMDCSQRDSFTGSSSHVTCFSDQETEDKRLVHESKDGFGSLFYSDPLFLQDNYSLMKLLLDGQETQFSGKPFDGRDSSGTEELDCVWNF
In short: as §1

GST-NAP(1-166) = molecular target: T6, GST-NAP(1-166) (Arabidopsis thaliana, UniProt O49255 1-166)
T6 sequence: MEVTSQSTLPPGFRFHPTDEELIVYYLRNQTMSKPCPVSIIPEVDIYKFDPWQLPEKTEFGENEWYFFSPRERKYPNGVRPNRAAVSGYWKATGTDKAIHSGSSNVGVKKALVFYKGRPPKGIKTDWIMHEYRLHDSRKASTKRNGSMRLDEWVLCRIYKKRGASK
In short: as §1

GST-NST2(1-184) = molecular target: T7, GST-NST2(1-184) (Arabidopsis thaliana, UniProt Q9M274 1-184)
T7 sequence: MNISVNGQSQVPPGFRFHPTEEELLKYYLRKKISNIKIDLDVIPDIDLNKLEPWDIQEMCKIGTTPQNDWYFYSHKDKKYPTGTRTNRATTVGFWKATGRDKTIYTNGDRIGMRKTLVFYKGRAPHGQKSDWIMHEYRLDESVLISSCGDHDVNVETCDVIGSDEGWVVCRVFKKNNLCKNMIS
In short: as §1

GST-SND1(1-203) = molecular target: T8, GST-SND1(1-203) (Arabidopsis thaliana, UniProt Q9LPI7 1-203)
T8 sequence: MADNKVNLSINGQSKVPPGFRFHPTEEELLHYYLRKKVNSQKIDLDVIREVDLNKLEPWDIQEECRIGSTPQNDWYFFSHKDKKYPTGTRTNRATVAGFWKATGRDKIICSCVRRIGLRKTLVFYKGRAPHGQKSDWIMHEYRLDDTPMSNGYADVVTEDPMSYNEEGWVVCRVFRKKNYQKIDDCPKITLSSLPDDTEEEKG
In short: as §1

GST-VND3 NAC domain = molecular target: T9, GST-VND3 NAC domain (Arabidopsis thaliana, UniProt Q9FH59 12-162)
T9 sequence: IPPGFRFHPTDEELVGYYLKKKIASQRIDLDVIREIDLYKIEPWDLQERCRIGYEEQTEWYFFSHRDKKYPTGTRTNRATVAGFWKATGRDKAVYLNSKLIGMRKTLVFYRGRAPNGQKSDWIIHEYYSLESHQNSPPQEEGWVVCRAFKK
In short: as §1

GST-VND7 NAC domain = molecular target: T10, GST-VND7 NAC domain (Arabidopsis thaliana, UniProt Q9C8W9 9-158)
T10 sequence: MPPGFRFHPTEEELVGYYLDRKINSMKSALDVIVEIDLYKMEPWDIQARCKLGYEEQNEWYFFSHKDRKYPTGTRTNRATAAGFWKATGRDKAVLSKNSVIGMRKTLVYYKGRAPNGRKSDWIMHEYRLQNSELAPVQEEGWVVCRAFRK
In short: as §1

GST-NTL8 NAC domain = molecular target: T11, GST-NTL8 NAC domain (Arabidopsis thaliana, UniProt Q9XIN7 14-156)
T11 sequence: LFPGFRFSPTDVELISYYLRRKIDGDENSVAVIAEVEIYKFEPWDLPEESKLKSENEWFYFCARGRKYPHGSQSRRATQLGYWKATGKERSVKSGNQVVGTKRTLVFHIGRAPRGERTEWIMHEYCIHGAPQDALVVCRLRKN
In short: as §1

| Sequence | binding signal (GST-ANAC092(1-176)) [E-score] | binding signal (GST-NTL6(1-168)) [E-score] | binding signal (GST-ANAC019 NAC domain) [E-score] | binding signal (GST-ANAC055(1-171)) [E-score] | binding signal (GST-ATAF1 NAC domain) [E-score] | binding signal [1] [E-score] | binding signal (GST-NAP(1-166)) [E-score] | binding signal (GST-NST2(1-184)) [E-score] | binding signal (GST-SND1(1-203)) [E-score] | binding signal (GST-VND3 NAC domain) [E-score] | binding signal (GST-VND7 NAC domain) [E-score] | binding signal (GST-NTL8 NAC domain) [E-score] |
| --- | --- | --- | --- | --- | --- | --- | --- | --- | --- | --- | --- | --- |
| ATAGCGTG | 0.464 | 0.0569 | 0.174 | 0.167 | 0.128 | 0.47 | 0.105 | 0.332 | 0.418 | 0.218 | 0.15 |  |
| CTAAGTAA | 0.2 | 0.49 | 0.0529 | 0.0945 | 0.107 | 0.3 | 0.188 | 0.225 | 0.394 | 0.238 | 0.209 | 0.216 |
| ATACGTAA | 0.462 | 0.175 | 0.476 | 0.451 | 0.407 | 0.45 | 0.461 | 0.331 | 0.393 | 0.462 | 0.458 |  |
| AACACGCC | 0.391 | 0.094 | 0.238 | 0.253 | 0.0901 | 0.431 | 0.184 | 0.144 | 0.144 | 0.1 | 0.0653 |  |
| AAACGTAA | 0.261 | 0.216 | 0.268 | 0.325 | 0.296 | 0.378 | 0.294 | 0.302 | 0.435 | 0.344 | 0.294 | 0.154 |
| CACGTAAG | 0.449 | 0.068 | 0.463 | 0.441 | 0.349 | 0.446 | 0.419 | 0.201 | 0.0778 | 0.447 | 0.447 | 0.17 |
